Source: PubChem BioAssay
Compounds with a hit are over-represented: about 22% of the library has one in this group of screens.
Pf growth 96h = Primary qHTS for delayed death inhibitors of the malarial parasite plastid, 96 hour incubation. AID 504834, 2011. P. falciparum luciferase reporter growth, 96 h. actives 6.9% (n = 320,000). Potency, µM (doses to about 28.7 µM), without a hit: at the highest dose activity change, negative = inhibition, usual class: inhibitors; further: potency means the concentration at half of the fitted maximal effect; on the % scale 0 is the no-effect control and ±100 the full control effect
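Delayed-death screen, second-generation endpoint: infected erythrocytes, 2% hematocrit, 0.05% parasitemia final; 96 hours at 37 C, 5% CO2; luciferase detection reagent; luminescence decrease equals reduced growth.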
Shiga inhibitor = A qHTS for Small Molecule Inhibitors of Shiga Toxin. Vero cells, Shiga toxin protein synthesis inhibition reporter. inhibition, % at 38.7 µM. actives 9.2% (n = 290,000). AID 2315, 2010; in the data active means inhibition mostly above about 28%, no sharp cut-off; inactive means mostly below about 43%; further: 0% is about no effect
LmPK inh = qHTS Assay for Inhibitors of Leishmania Mexicana Pyruvate Kinase (LmPK). actives 0.37% (n = 290,000). Potency, µM (doses to about 57.5 µM), without a hit: top-dose activity change, negative = inhibition, actives largely listed as inhibitors. Q27686. purified LmPK, Kinase-Glo ATP luminescence, 1 h. AID 1721, 2009; further: potency means the concentration at half of the fitted maximal effect; on the % scale 0 is the no-effect control and ±100 the full control effect
Target sequence (Q27686 whole entry, looked up): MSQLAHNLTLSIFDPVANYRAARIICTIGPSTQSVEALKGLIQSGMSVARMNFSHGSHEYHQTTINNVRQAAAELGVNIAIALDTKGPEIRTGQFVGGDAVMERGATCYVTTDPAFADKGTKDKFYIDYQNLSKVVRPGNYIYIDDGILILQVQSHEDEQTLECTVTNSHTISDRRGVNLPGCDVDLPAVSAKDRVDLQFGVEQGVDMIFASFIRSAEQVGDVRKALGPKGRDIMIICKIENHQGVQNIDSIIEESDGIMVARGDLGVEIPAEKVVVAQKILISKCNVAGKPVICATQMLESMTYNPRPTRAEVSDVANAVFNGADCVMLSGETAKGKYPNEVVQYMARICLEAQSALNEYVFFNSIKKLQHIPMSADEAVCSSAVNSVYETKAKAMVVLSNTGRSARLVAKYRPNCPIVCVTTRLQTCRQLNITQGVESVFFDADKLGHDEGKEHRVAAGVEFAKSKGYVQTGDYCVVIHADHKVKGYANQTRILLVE
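Pyruvate kinase activity monitored as ATP production (luciferase luminescence). Conditions: 0.1 nM enzyme, 0.5 mM PEP, 0.1 mM ADP, 1 h, RT; normalized against uninhibited and no-enzyme wells.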
Pf growth 48h = Primary qHTS for delayed death inhibitors of the malarial parasite plastid, 48 hour incubation. P. falciparum luciferase growth in erythrocytes, 48 h. actives 5.9% (n = 310,000). Potency, µM (highest dose often 28.7 µM), for the others: at the top dose activity change, negative = inhibition, most hits filed as inhibitors. AID 504832, 2011; further: potency means the concentration at half of the fitted maximal effect; on the % scale 0 is the no-effect control and ±100 the full control effect
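Luminescence readout; reporter = integrated firefly luciferase in P. falciparum. RBC culture at 2% hematocrit, 0.1% parasitemia final, 37 C/5% CO2; decreased signal taken as growth inhibition.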
CHX counter = Cycloheximide Counterscreen for Small Molecule Inhibitors of Shiga Toxin; cell reporter, cycloheximide protein synthesis inhibition counterscreen; max response, %; actives 12% (n = 300,000); in the data active means max response mostly above about 13%, no sharp cut-off; inactive means mostly below about 14%; further: read at 38.3 µM for the half of the compounds with a filed dose; 0% is about no effect
An asterisk follows results filed as active. Unless noted, the call rests on the fitted dose curve; in most records, active means well fitted inhibition curve with a large enough effect; inconclusive means small, poorly fitted or top-dose-only effect, or another doubt; inactive means no such curve, though single readings can be large or run the other way.

Results for COc1ccc(/C(N)=N/OC(=O)C2CCCCC2)cc1OC ?
Pf growth 96h: 26%; Shiga inhibitor: 78*; LmPK inh: -5%; Pf growth 48h: 39%; CHX counter: 50*

What do the screens show for `CCN(CC)S(=O)(=O)c1ccc(C(=O)Nc2cccc(C)c2)cc1`?
Shiga inhibitor: 68; LmPK inh: 5%; Pf growth 48h: inconclusive; CHX counter: 15

What do the screens show for `CCC(N=c1cc(-c2ccc(OC)c(OC)c2)oc2ccc(C)cc12)C(=O)O` (configuration not stated)?
Pf growth 96h: 33%; Shiga inhibitor: 16; LmPK inh: -2%; Pf growth 48h: 27%; CHX counter: 21*

How did CN(/N=C/c1cc(Cl)ccc1O)C1=NS(=O)(=O)c2ccccc21 do in these assays?
Pf growth 96h: -24%; Shiga inhibitor: -3; LmPK inh: 0%; Pf growth 48h: inconclusive; CHX counter: 8

Results for CC(=O)Nc1ccc(S(=O)(=O)Nc2nccc(/C=C/c3ccc(Cl)cc3)n2)cc1 ?
Pf growth 96h: inconclusive; Shiga inhibitor: -14; LmPK inh: 5%; Pf growth 48h: 23%; CHX counter: -2

What do the screens show for `CCCCn1c(N)c(N(CCOC)C(=O)COC(=O)CSc2cc(C)c3ccccc3n2)c(=O)[nH]c1=O`?
Pf growth 96h: 31%; Pf growth 48h: -6%

Results for CCN1C(=NCCc2c[nH]c3ccccc23)N[C@@H](c2ccccc2)C(C(=O)OC)=C1C ?
Pf growth 96h: 1%; Shiga inhibitor: -3; LmPK inh: -12%; Pf growth 48h: 13µM*; CHX counter: 2

What do the screens show for `Cc1ccc(-n2ncc3c(=O)n(CC(=O)N(C)C)cnc32)cc1`?
Pf growth 96h: inconclusive; Shiga inhibitor: 8; LmPK inh: 0%; Pf growth 48h: 11%; CHX counter: -3

Results for COc1cc(/C=C(\NC(C)=O)C(=O)N2CCCCC2)ccc1OC(C)=O ?
Pf growth 96h: 0%; Shiga inhibitor: 14; LmPK inh: 1%; Pf growth 48h: -8%; CHX counter: 0

What do the screens show for `COc1ccc(NC(c2ccccc2)P(=O)(Oc2ccccc2)Oc2ccccc2)cc1` (configuration not stated)?
Pf growth 96h: 24%; Shiga inhibitor: -3; LmPK inh: 5%; Pf growth 48h: 4%; CHX counter: 11*

Results for O=[N+]([O-])c1cccc(-c2nc(-c3ccccc3)c(-c3cccs3)[nH]2)c1 ?
Pf growth 96h: inconclusive; Shiga inhibitor: -9; LmPK inh: 1%; Pf growth 48h: inconclusive; CHX counter: -2

Results for O=C(c1cc(Cl)c(=O)n(Cc2ccc(Cl)cc2)c1)N1CCOCC1 ?
Pf growth 96h: 23%; Shiga inhibitor: -5; LmPK inh: 1%; Pf growth 48h: -17%; CHX counter: -2

What do the screens show for `CCOC(=O)c1c(/N=C/c2ccc(OC)cc2O)sc2c1CCN(C)C2`?
Pf growth 96h: 5.2µM*; Shiga inhibitor: 22; LmPK inh: -5%; Pf growth 48h: 10µM*; CHX counter: 3

What do the screens show for `O=C(Nc1ccc(C(=O)O)cc1)/C(=C\c1cccc([N+](=O)[O-])c1)NC(=O)c1ccc(Br)o1`?
Pf growth 96h: inconclusive; Shiga inhibitor: -4; LmPK inh: -1%; Pf growth 48h: -17%; CHX counter: 1

What do the screens show for `CN(C(=O)COC(=O)c1cccnc1Nc1ccccc1F)C1CCS(=O)(=O)C1` (configuration not stated)?
Pf growth 96h: 91%; Shiga inhibitor: 65*; LmPK inh: inconclusive; Pf growth 48h: 76%; CHX counter: 28*

Results for CN1OC[C@@H]2COc3ccc4ccccc4c3[C@@H]21 ?
Pf growth 96h: 90%; Shiga inhibitor: 55; LmPK inh: 7%; Pf growth 48h: 13µM*; CHX counter: 16

What do the screens show for `CCCOc1ccc(CN(CCC#N)C(=S)NC(=O)c2ccccc2)cc1`?
Pf growth 96h: 15%; Shiga inhibitor: -32; LmPK inh: -3%; Pf growth 48h: inconclusive; CHX counter: 23*

Results for C=C(C)COc1ccc(-c2[nH]ncc2Oc2cccc(OC)c2)c(O)c1 ?
Pf growth 96h: 8.3µM*; Shiga inhibitor: -21; LmPK inh: 6%; Pf growth 48h: 9.3µM*; CHX counter: 5

How did CN(Cc1nccn1C)C(=O)C1CCC(=O)N(CCc2ccc(Cl)cc2)C1 (configuration not stated) do in these assays?
Pf growth 96h: inconclusive; Shiga inhibitor: -19; LmPK inh: -11%; Pf growth 48h: 8%; CHX counter: -1

How did Cc1cc(C(=O)N/N=C2\CC(=O)CC(C)(C)C2)c(C)n1-c1ccc(F)cc1 do in these assays?
Pf growth 96h: inconclusive; Shiga inhibitor: 26; LmPK inh: 3%; Pf growth 48h: inconclusive; CHX counter: 1

Results for Nc1c(-c2cccs2)cnn1-c1nc(-c2ccc(F)cc2)cs1 ?
Pf growth 96h: 56%; Shiga inhibitor: 44*; LmPK inh: 1%; Pf growth 48h: 20%; CHX counter: 17*

What do the screens show for `Nc1nc(SCc2ccc(Cl)cc2Cl)nc2nc3c(cc12)CCCC3`?
Pf growth 96h: 13µM*; Shiga inhibitor: -8; LmPK inh: 2%; Pf growth 48h: 8.3µM*; CHX counter: -5

How did COC(=O)C1=C(C)N(Cc2ccccc2)C(=NCc2cccc(C(F)(F)F)c2)N[C@H]1c1cccc(F)c1 do in these assays?
Pf growth 96h: inconclusive; Shiga inhibitor: -17; LmPK inh: -11%; Pf growth 48h: 6.6µM*; CHX counter: -12

How did Cc1cc(C)nc(N2CCCC(C(=O)NCCC3=CCCCC3)C2)n1 (configuration not stated) do in these assays?
Pf growth 96h: 39%; Shiga inhibitor: -25; LmPK inh: 0%; Pf growth 48h: -4%; CHX counter: -5

How did CC(C)NC(=O)CCCc1c[nH]c2ccccc12 do in these assays?
Pf growth 96h: 7%; Shiga inhibitor: 41; LmPK inh: -11%; Pf growth 48h: 26%; CHX counter: 4

What do the screens show for `Cc1ccsc1/C=N/Nc1ncnc2nc[nH]c12`?
Pf growth 96h: 234%; Shiga inhibitor: 85*; LmPK inh: inconclusive; Pf growth 48h: 185%; CHX counter: 42*

How did COc1ccccc1Cn1c(=S)[nH]c2cc(C(=O)NCCN3CCOCC3)ccc2c1=O do in these assays?
Pf growth 96h: -93%; Shiga inhibitor: -2; LmPK inh: 8%; Pf growth 48h: 10µM*; CHX counter: 4

How did O=C(NCC(=O)N(Cc1cccs1)C(C(=O)NC1CCCCC1)c1ccncc1)c1ccco1 (configuration not stated) do in these assays?
Pf growth 96h: 5.9µM*; Shiga inhibitor: 14; LmPK inh: 0%; Pf growth 48h: inconclusive; CHX counter: -3

What do the screens show for `CCC1C(=O)N=C(SCC(=O)NC2CCCCC2)NC1=O` (configuration not stated)?
Pf growth 96h: 7%; Shiga inhibitor: 9; LmPK inh: 2%; Pf growth 48h: -6%; CHX counter: 7

What do the screens show for `CC(C)=CC(=O)Nc1ccc2c(c1)OCO2`?
Shiga inhibitor: 68*; LmPK inh: inconclusive; Pf growth 48h: 205%; CHX counter: 25*
